Reference: PubChem BioAssay (EPA / NIEHS)
Results filed as inconclusive are left out. Calls of active or inactive are those of the source. Rule for the calls, unless noted: active = hit-call score of the fitted dose curve at least 0.9, where 1 is the maximum; inconclusive = response in the unintended direction; inactive = score below 0.9.

Columns and labels:
[1] = target: human RAR-related Orphan Receptor gamma (RORg), RORC (gene 6097) (UniProt P51449); assay: ATG_RORg_TRANS: Attagene TRANS-FACTORIAL HepG2 Assay for human RAR-related Orphan Receptor gamma (RORg) (AID 2283011)
Sequence of human RAR-related Orphan Receptor gamma (RORg), RORC (gene 6097) (P51449 whole entry, looked up, the tested form may be a part): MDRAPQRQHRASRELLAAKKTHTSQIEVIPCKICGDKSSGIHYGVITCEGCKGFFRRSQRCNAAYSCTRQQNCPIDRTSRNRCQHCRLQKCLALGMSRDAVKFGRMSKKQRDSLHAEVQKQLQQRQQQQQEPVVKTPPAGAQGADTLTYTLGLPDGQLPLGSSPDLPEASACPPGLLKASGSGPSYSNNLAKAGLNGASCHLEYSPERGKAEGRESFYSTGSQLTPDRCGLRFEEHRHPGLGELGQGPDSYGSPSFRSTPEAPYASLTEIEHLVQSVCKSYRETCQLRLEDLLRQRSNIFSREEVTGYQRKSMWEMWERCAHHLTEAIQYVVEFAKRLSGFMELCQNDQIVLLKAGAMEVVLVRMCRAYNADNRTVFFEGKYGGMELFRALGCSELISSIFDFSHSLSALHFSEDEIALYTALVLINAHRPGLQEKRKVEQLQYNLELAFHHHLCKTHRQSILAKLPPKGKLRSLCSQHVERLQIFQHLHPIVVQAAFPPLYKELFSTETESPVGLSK
How it was run: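 Reporter transcripts from a transfected RORg-GAL4 chimera in HepG2 cells were quantified 24 h after dosing by RT-PCR, 6-FAM labelling, HpaI digestion and capillary electrophoresis; increases over DMSO baseline were fitted.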

[2] = target: Retinoic acid receptor RXR-alpha (Homo sapiens) (UniProt P19793); assay: ATG_RXRa_TRANS: Attagene TRANS-FACTORIAL HepG2 Assay for human Retinoid X Receptor alpha (RXRa) (AID 2283012)
Sequence of Retinoic acid receptor RXR-alpha (Homo sapiens) (P19793 whole entry, looked up, the tested form may be a part): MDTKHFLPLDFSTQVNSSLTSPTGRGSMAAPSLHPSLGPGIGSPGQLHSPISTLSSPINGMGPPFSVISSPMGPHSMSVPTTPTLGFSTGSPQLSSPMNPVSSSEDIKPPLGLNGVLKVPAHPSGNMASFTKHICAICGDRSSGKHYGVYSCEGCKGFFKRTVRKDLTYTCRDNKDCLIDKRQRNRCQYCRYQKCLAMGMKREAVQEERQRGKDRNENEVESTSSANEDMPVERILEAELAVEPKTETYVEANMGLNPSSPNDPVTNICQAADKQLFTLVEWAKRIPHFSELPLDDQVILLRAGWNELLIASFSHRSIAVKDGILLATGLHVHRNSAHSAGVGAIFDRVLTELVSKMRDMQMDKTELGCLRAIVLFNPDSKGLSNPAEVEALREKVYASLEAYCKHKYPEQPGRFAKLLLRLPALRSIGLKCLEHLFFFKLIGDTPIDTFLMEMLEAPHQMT
How it was run: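 HepG2 cells transiently transfected with multiplexed GAL4-UAS reporter units and chimeric NR-GAL4 fusions, dosed 24 h. Reporter mRNA measured by RT-PCR, FAM labelling, HpaI digestion and capillary electrophoresis; gain-of-signal fitted relative to DMSO baseline.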

[3] = target: human Retinoid X Receptor beta (RXRb), RXRB (gene 6257) (UniProt P28702); assay: ATG_RXRb_TRANS: Attagene TRANS-FACTORIAL HepG2 Assay for human Retinoid X Receptor beta (RXRb) (AID 2283013)
Sequence of human Retinoid X Receptor beta (RXRb), RXRB (gene 6257) (P28702 whole entry, looked up, the tested form may be a part): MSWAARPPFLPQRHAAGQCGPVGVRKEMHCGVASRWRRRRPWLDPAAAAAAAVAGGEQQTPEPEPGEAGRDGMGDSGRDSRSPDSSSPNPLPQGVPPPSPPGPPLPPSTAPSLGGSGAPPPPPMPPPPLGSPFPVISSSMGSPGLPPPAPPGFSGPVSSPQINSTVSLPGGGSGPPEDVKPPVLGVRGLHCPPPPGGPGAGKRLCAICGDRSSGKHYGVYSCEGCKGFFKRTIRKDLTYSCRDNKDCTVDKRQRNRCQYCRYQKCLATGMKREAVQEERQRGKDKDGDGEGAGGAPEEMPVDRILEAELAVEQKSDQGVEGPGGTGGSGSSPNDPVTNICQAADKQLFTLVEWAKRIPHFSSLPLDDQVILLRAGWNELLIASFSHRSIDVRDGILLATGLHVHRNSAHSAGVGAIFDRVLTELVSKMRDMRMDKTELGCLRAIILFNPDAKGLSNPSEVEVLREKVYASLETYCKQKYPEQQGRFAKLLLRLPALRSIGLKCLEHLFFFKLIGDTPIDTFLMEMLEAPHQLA
How it was run: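 HepG2 cells transiently transfected with multiplexed reporter units driven by GAL4-UAS and exogenous chimeric NR-Gal4 proteins; treated 24 h. Reporter mRNA measured by RT-PCR, 6-FAM labelling and capillary electrophoresis; gain-of-signal fitted versus DMSO baseline.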

[4] = target: human Thyroid Receptor alpha (THRa1), THRA (gene 7067) (UniProt P10827); assay: ATG_THRa1_TRANS: Attagene TRANS-FACTORIAL HepG2 Assay for human Thyroid Receptor alpha (THRa1) (AID 2283014)
Sequence of human Thyroid Receptor alpha (THRa1), THRA (gene 7067) (P10827 whole entry, looked up, the tested form may be a part): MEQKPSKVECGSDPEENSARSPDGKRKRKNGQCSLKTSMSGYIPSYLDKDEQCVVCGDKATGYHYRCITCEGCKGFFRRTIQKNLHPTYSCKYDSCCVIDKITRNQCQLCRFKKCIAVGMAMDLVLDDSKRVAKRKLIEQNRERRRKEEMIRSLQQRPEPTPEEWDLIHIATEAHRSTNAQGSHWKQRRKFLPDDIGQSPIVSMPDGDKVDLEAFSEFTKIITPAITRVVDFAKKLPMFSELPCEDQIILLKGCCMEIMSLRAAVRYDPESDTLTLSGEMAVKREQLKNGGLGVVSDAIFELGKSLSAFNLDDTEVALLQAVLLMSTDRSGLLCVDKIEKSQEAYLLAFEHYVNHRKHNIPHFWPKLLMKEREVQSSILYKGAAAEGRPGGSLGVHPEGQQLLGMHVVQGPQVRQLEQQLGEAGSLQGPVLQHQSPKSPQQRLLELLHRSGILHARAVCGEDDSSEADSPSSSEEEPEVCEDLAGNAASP
How it was run: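 Transcripts from GAL4-UAS-driven reporters, measured after 24 h compound exposure by RT-PCR plus capillary electrophoresis of 6-FAM-labeled fragments, were fitted for gain of signal relative to DMSO. Cells: transiently transfected HepG2 expressing NR-Gal4 chimeras.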

[5] = target: human Vitamin D Receptor (VDR), VDR (gene 7421) (UniProt P11473); assay: ATG_VDR_TRANS: Attagene TRANS-FACTORIAL HepG2 Assay for human Vitamin D Receptor (VDR) (AID 2283022)
Sequence of human Vitamin D Receptor (VDR), VDR (gene 7421) (P11473 whole entry, looked up, the tested form may be a part): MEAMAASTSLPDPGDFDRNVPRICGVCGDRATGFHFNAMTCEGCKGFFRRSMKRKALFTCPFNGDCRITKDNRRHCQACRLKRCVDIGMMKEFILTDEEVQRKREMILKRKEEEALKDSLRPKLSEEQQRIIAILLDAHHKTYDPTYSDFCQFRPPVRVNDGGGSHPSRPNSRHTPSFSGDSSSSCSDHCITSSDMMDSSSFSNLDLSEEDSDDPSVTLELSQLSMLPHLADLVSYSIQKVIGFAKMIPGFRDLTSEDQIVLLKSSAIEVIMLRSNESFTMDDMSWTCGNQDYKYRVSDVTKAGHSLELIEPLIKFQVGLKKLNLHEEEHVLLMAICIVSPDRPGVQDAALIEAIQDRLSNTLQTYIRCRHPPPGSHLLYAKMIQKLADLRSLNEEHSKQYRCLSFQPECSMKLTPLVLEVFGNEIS
How it was run: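 Transactivation by an exogenous VDR-Gal4 chimera in transiently transfected HepG2 cells was measured as reporter transcript level 24 hours after chemical treatment. RT-PCR products were analysed by capillary electrophoresis and fitted in the positive direction relative to DMSO.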

[6] = read-out: E-selectin (Homo sapiens) (UniProt P16581); assay: BSK_3C_Eselectin: BioMAP Diversity Plus: 3C Assay for Eselectin Biomarker Activity (AID 2283015; active = hit-call score of the fitted dose curve at least 0.9, where 1 is the maximum; inactive = score below 0.9;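 note: cell surface E-selectin protein quantified by ELISA 24 h after dosing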); conditions: primary human endothelial cells (HUVEC); actives raise or lower the signal
How it was run: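 E-selectin ELISA readout, fitted bidirectionally relative to DMSO, taken 24 h post-dosing in HUVEC cultures of the 3C system. Overt cytotoxicity tracked with sulforhodamine B staining of parallel wells.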

[7] = read-out: Interleukin-1 alpha (IL1a), IL1A (gene 3552); assay: BSK_BE3C_IL1a: BioMAP Diversity Plus: BE3C Assay for Interleukin-1 alpha (IL1a) Biomarker Activity (AID 2283016; active = hit-call score of the fitted dose curve at least 0.9, where 1 is the maximum; inactive = score below 0.9); conditions: primary human bronchial epithelial cells; actives raise or lower the signal
How it was run: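 Human primary bronchial epithelial cells (BE3C system) were dosed with compound and IL-1a measured by ELISA 24 h later. Activity was fitted bidirectionally against DMSO baseline; cytotoxicity was tracked in parallel cultures by SRB total-protein staining.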

[8] = read-out: Monocyte Chemoattractant Protein-1 (MCP1), CCL2 (gene 6347); assay: BSK_3C_MCP1: BioMAP Diversity Plus: 3C Assay for Monocyte Chemoattractant Protein-1 (MCP1) Biomarker Activity (AID 2283017; active = hit-call score of the fitted dose curve at least 0.9, where 1 is the maximum; inactive = score below 0.9); conditions: primary human endothelial cells (HUVEC); actives raise or lower the signal
How it was run: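 MCP-1 was measured by ELISA 24 h after dosing in primary HUVEC 3C cultures and fitted in both directions relative to DMSO; cytotoxicity was checked by SRB total-protein staining in parallel wells.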

[9] = read-out: Monocyte Chemoattractant Protein-1 (MCP1), CCL2 (gene 6347); assay: BSK_4H_MCP1: BioMAP Diversity Plus: 4H Assay for Monocyte Chemoattractant Protein-1 (MCP1) Biomarker Activity (AID 2283018; active = hit-call score of the fitted dose curve at least 0.9, where 1 is the maximum; inactive = score below 0.9); conditions: primary human endothelial cells (HUVEC); actives raise or lower the signal
How it was run: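 Human umbilical vein endothelial cells (4H system) dosed with chemical; MCP-1 measured by ELISA 24 h after dosing. Bidirectional curve fitting against DMSO negative control as baseline; parallel SRB total-protein staining tracks overt cytotoxicity.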

[10] = read-out: Human Leukocyte Antigen - DR isotype (HLADR), HLA-DRA (gene 3122); assay: BSK_3C_HLADR: BioMAP Diversity Plus: 3C Assay for Human Leukocyte Antigen - DR isotype (HLADR) Biomarker Activity (AID 2283019; active = hit-call score of the fitted dose curve at least 0.9, where 1 is the maximum; inactive = score below 0.9;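 note: ELISA of cell-surface HLA-DR on HUVEC 24 h after dosing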); conditions: primary human endothelial cells (HUVEC); actives raise or lower the signal
How it was run: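 Bidirectional fitting against DMSO was applied to the HLA-DR ELISA signal from human umbilical vein endothelial cells, 24 h post-dose. Cytotoxicity came from parallel SRB total-protein staining; 3C proliferation was counted by SRB at 48 h.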

[11] = read-out: Interleukin-8 (IL8), CXCL8 (gene 3576); assay: BSK_3C_IL8: BioMAP Diversity Plus: 3C Assay for Interleukin-8 (IL8) Biomarker Activity (AID 2283020; active = hit-call score of the fitted dose curve at least 0.9, where 1 is the maximum; inactive = score below 0.9); conditions: primary human endothelial cells (HUVEC); actives raise or lower the signal
How it was run: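 Primary human umbilical vein endothelial cells (3C system) were exposed to test chemical for 24 h, then IL-8 was quantified by ELISA. Responses were fitted bidirectionally against DMSO vehicle as baseline.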

[12] = read-out: Monokine induced gamma interferon (MIG), CXCL9 (gene 4283); assay: BSK_3C_MIG: BioMAP Diversity Plus: 3C Assay for Monokine induced gamma interferon (MIG) Biomarker Activity (AID 2283021; active = hit-call score of the fitted dose curve at least 0.9, where 1 is the maximum; inactive = score below 0.9); conditions: primary human endothelial cells (HUVEC); actives raise or lower the signal
How it was run: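 Primary human umbilical vein endothelial cells in the 3C system were exposed to chemical for 24 h, after which MIG was quantified by ELISA. Activity was fitted bidirectionally against DMSO as negative control and baseline.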

[13] = BSK_3C_SRB: Viability Assessment in the BioMAP Diversity Plus: 3C Assay (AID 2283023; active = hit-call score of the fitted dose curve at least 0.9, where 1 is the maximum; inactive = score below 0.9;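 note: fitted both ways against DMSO so a hit may be signal rise or drop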); conditions: primary human endothelial cells (HUVEC)
How it was run: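 Cytotoxicity readout in parallel HUVEC 3C cultures: after 24 h compound exposure, cells fixed with 10% TCA, stained with 0.1% SRB and read at 560 nm. Gain or loss relative to DMSO fitted.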

[14] = read-out: Matrix Metallopeptidase 1 (MMP1), MMP1 (gene 4312); assay: BSK_BE3C_MMP1: BioMAP Diversity Plus: BE3C Assay for Matrix Metallopeptidase 1 (MMP1) Biomarker Activity (AID 2283024; active = hit-call score of the fitted dose curve at least 0.9, where 1 is the maximum; inactive = score below 0.9); conditions: primary human bronchial epithelial cells; actives raise or lower the signal
How it was run: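 Primary human bronchial epithelial cells were dosed with test chemicals, and MMP1 levels were measured by ELISA 24 h later. Data were fitted bidirectionally against DMSO as the negative control and activity baseline.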

[15] = read-out: Pselectin, SELP (gene 6403); assay: BSK_4H_Pselectin: BioMAP Diversity Plus: 4H Assay for Pselectin Biomarker Activity (AID 2283026; active = hit-call score of the fitted dose curve at least 0.9, where 1 is the maximum; inactive = score below 0.9); conditions: primary human endothelial cells (HUVEC); actives raise or lower the signal
How it was run: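 Primary human umbilical vein endothelial cells were exposed to test chemical for 24 h, then cell-surface P-selectin was quantified by ELISA. Activity was fitted bidirectionally against DMSO as negative control and baseline.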

[16] = BSK_4H_SRB: Viability Assessment in the BioMAP Diversity Plus: 4H Assay (AID 2283027; active = hit-call score of the fitted dose curve at least 0.9, where 1 is the maximum; inactive = score below 0.9;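 note: cells exposed to compound for 24 h before staining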); conditions: primary human endothelial cells (HUVEC)
How it was run: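 Human umbilical vein endothelial cells were dosed with chemical and, after 24 h, fixed with 10% TCA, stained with 0.1% sulforhodamine B, and read at 560 nm to give total protein as a cytotoxicity measure. Bidirectional fitting relative to DMSO control.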

[17] = read-out: Urokinase-type plasminogen activator receptor (uPAR), PLAUR (gene 5329); assay: BSK_4H_uPAR: BioMAP Diversity Plus: 4H Assay for Urokinase-type plasminogen activator receptor (uPAR) Biomarker Activity (AID 2283030; active = hit-call score of the fitted dose curve at least 0.9, where 1 is the maximum; inactive = score below 0.9); conditions: primary human endothelial cells (HUVEC); actives raise or lower the signal
How it was run: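 uPAR level read by ELISA on HUVEC cultures (BioMAP 4H) 24 h post-dosing, analyzed for gain or loss relative to DMSO. Parallel SRB staining assessed overt cytotoxicity.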

[18] = read-out: Vascular endothelial growth factor receptor 2 (Homo sapiens) (UniProt P35968); assay: BSK_4H_VEGFRII: BioMAP Diversity Plus: 4H Assay for Vascular endothelial growth factor receptor 2 (VEGFR2) Biomarker Activity (AID 2283031; active = hit-call score of the fitted dose curve at least 0.9, where 1 is the maximum; inactive = score below 0.9); conditions: primary human endothelial cells (HUVEC); actives raise or lower the signal
How it was run: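 Measured by ELISA after 24 h of compound treatment: VEGFR2 on primary human umbilical vein endothelial cells, fitted in both directions relative to DMSO. Parallel cultures received SRB staining (560 nm) for overt cytotoxicity.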

[19] = read-out: Human Leukocyte Antigen - DR isotype (HLADR), HLA-DRA (gene 3122); assay: BSK_BE3C_HLADR: BioMAP Diversity Plus: BE3C Assay for Human Leukocyte Antigen - DR isotype (HLADR) Biomarker Activity (AID 2283032; active = hit-call score of the fitted dose curve at least 0.9, where 1 is the maximum; inactive = score below 0.9); conditions: primary human bronchial epithelial cells; actives raise or lower the signal
How it was run: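 Human primary bronchial epithelial cells in the BE3C system were exposed to chemicals for 24 h, after which HLA-DR levels were quantified by ELISA. Activity was fitted bidirectionally, gain or loss of signal, against DMSO as negative control and baseline.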

Measured: outcome

Sequence of E-selectin (Homo sapiens) (P16581 whole entry, looked up): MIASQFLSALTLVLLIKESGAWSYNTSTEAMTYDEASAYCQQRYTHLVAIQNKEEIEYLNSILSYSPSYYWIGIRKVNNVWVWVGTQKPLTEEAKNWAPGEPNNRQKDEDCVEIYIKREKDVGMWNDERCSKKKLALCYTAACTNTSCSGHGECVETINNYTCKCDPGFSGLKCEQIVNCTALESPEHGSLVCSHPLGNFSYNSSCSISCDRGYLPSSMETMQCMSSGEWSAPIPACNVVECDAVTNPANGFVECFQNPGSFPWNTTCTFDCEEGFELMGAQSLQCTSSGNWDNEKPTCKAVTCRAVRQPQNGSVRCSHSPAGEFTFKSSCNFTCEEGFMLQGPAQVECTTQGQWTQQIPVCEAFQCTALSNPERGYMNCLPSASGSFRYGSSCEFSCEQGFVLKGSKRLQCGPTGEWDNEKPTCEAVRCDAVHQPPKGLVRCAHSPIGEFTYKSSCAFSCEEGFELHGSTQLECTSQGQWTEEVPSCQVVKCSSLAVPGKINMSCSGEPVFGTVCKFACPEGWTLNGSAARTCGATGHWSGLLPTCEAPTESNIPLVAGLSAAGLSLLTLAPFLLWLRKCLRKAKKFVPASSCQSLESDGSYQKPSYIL

Cc1cc(=O)n(-c2ccccc2)n1C
inactive: [1] | [2] | [3] | [4] | [5]

CCCCC(CC)COCC1CO1 (stereo not given)
inactive: [1] | [2] | [3] | [4] | [6] | [7] | [8] | [9] | [10] | [11] | [12] | [13] | [14] | [15] | [16] | [17] | [18] | [19]

O=C1OC(=O)c2cc(Oc3ccc4c(c3)C(=O)OC4=O)ccc21
inactive: [1] | [2] | [3] | [4] | [5]

CCCNC(=O)NS(=O)(=O)c1ccc(Cl)cc1
inactive: [1] | [2] | [5]

C=CC(=O)OCCC(=O)O
inactive: [1] | [4]

C=CC(C)(C)C
inactive: [1] | [2] | [5]

COC(=O)/C=C\C(=O)O
inactive: [1] | [3]

O=S(=O)(O)c1cc(S(=O)(=O)O)c2ccc3c(S(=O)(=O)O)cc(S(=O)(=O)O)c4ccc1c2c43
inactive: [1] | [3] | [4]

O=c1n(CCO)c(=O)n(CCO)c(=O)n1CCO
inactive: [1] | [2] | [5]

CC(C)=CC1CC(C)CCO1 (stereo not given)
inactive: [1] | [2] | [5]

CC/C=C\C/C=C\C/C=C\CCCCCCCC(=O)O
inactive: [1] | [2] | [5]

C[Si](C)(CCCN)O[Si](C)(C)CCCN
inactive: [1] | [2] | [5]

COC(=O)c1ccccc1OC
inactive: [1] | [3]

CCCCCCCC(C)=O
inactive: [1] | [3] | [4]

O=CC1CC1
inactive: [1] | [4]

C=COCCCC
inactive: [1] | [4]

CC(=O)OC(C)C
inactive: [1] | [2] | [5]

[Cl][Nd]([Cl])[Cl]
inactive: [1] | [3] | [4]

O=C1CCCN1CCO
inactive: [1] | [4] | [6] | [7] | [8] | [9] | [10] | [11] | [12] | [5] | [13] | [14] | [15] | [16] | [17] | [18] | [19]
